LGR2 antag = Drosophila LGR2 receptor signaling inhibition; inhibition, % at 9.99 µM; 0.35% of 380,000 active; HEK293 LGR2, CRE-luciferase, bursicon-stimulated, 4 h; AID 720647;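 active = drop in luminescence signal, shown as inhibition above about 50% in the replicate tests, limit read from the data, passing the limit was not always enough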;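 also: agonist challenge used bursicon conditioned medium at about half maximal strength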
MITF TRPM1 inh = inhibitors of MITF-driven TRPM1 promoter in melanoma cells | SK-MEL-5 TRPM1 promoter luciferase, 24 h | inhibition, % at 12.5 µM | 0.83% of 330,000 active | AID 488899;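 active = mean inhibition across replicates of 60% or more, whatever share of single replicates reaches that level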
EWS-Fli inh = blocks EWS/Fli oncoprotein-driven transcription; A673 NR0B1-luciferase reporter, viability-normalised; inhibition, % at 12.6 µM; 0.67% of 350,000 active; AID 651661;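 active = mean inhibition of at least 50% after viability correction, with every replicate also passing that limit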;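 also: firefly luciferase signal divided by Alamar Blue viability fluorescence both relative to DMSO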
Shn3 3UTR inh = Schnurri-3 reporter inhibition in Clone20 osteoblasts. Clone20 osteoblast Shn3 3'UTR firefly luciferase, 24 h. inhibition, % at 12.5 µM. 0.52% of 360,000 active. AID 588674;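 active = mean inhibition of at least 75% with every replicate also reaching 75%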
PAX8 reporter = lowers PAX8-driven luciferase in RMG-I cells; 1.2% of 360,000 active; inhibition, % at 12.6 µM; AID 652154; RMG-I TPO-luciferase reporter, SteadyGlo, 24 h;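 active = mean replicate inhibition at least 60% with every replicate also reaching 60%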;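 also: luciferase light reporting Pax8 driven TPO promoter activity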
EBV LMP1 NFkB = inhibitors of Epstein-Barr LMP1-induced NF-kappaB reporter. LMP1-induced NF-kappaB luciferase reporter cells, luminescence. inhibition, % at 12.5 µM. 0.69% of 350,000 active. AID 504558; in the data active = inhibition above about 41%
A number is an active result; 0 = inactive; - = not tested or not shown. Only some compounds are listed: those with a hit (about 2.2% of all), similar ones and a draw of the others.

SMILES	LGR2 antag	MITF TRPM1 inh	EWS-Fli inh	Shn3 3UTR inh	PAX8 reporter	EBV LMP1 NFkB
CNC(=O)C[C@@H]1CC[C@H]2[C@@H](COC[C@H](O)CN2C(=O)c2ccccn2)O1	0	-	0	-	0	-
CCc1ccc(-c2cc(C(F)(F)F)n3nc(C(=O)Nc4cnn(Cc5ccc(C)cc5)c4)cc3n2)s1	-	0	-	90.6	-	0
COCCNC(=O)C[C@@H]1CC[C@@H]2[C@H](COC[C@@H](O)CN2C(=O)Nc2ccc3c(c2)OCO3)O1	0	-	0	-	0	-
COC(=O)c1ccc(/C=C/C(=O)c2ccc(OC)c(OC)c2)cc1	-	0	-	0	-	0
CCOc1cc(/C=N/NC(=O)c2ccccc2-n2cccc2)ccc1O	0	0	0	0	0	71
COc1ccc(NC(=O)Nc2ccc3c(c2)C(=O)N([C@@H](C)CO)C[C@@H](C)[C@@H](CN(C)Cc2ccc(C(F)(F)F)cc2)O3)cc1	0	-	0	-	105	-
C[C@@H]1CN([C@@H](C)CO)C(=O)c2cc(-c3ccc(F)cc3)cnc2O[C@H]1CN(C)Cc1cncnc1	0	-	0	-	-	-
COc1cc(C(=O)/C=C/c2cccnc2)ccc1O	0	0	0	0	0	0
Cc1cc(C)c(N=C2C(=O)Nc3ccccc32)c(C)c1	0	0	0	0	0	0
Cc1noc(C)c1S(=O)(=O)Nc1ccc2c(c1)C(=O)N([C@@H](C)CO)C[C@@H](C)[C@H](CN(C)S(=O)(=O)c1cccs1)OCCCC[C@@H](C)O2	0	-	0	-	0	-
CC1COCC(C)N1C1=C(Cl)C(=O)c2ccccc2C1=O (configuration not stated)	0	96	0	96	0	0
COc1ccc(CNC(=O)c2c(C)oc3c2C(=O)c2ccccc2C3=O)cc1	76.7	104.0	0	0	0	0
CC(C)NC(=O)N1[C@@H]2c3cccc(=O)n3C[C@@H]2[C@@H](CO)[C@@H]1C(=O)N1CCc2ccccc2C1	0	-	0	-	0	-
COc1cc(/C=N/NC(=O)c2ccc3c(c2)OCO3)ccc1O	0	0	-	0	0	0
O=C(O)c1cccnc1	0	0	0	0	0	84.7
COc1cccc(C(=O)Nc2cc(C)on2)c1	0	-	0	0	0	0
Cc1cc(C)n(CCC(=O)N/N=C/c2ccc(O)cc2)n1	0	0	-	0	-	0
Cc1cc(C(=O)COC(=O)c2ccccc2O)c(C)n1Cc1cccs1	-	90.4	-	91.2	-	87.2
COc1ccc(S(=O)(=O)Nc2ccc3c(c2)C(=O)N([C@H](C)CO)C[C@H](C)[C@@H](CN(C)S(=O)(=O)c2ccc(F)cc2)OCCCC[C@H](C)O3)cc1	0	-	0	-	76	-
COCC(=O)Nc1ccc2c(c1)[C@H]1C[C@H](CC(=O)NCc3ccc(Cl)cc3)O[C@H](CO)[C@H]1O2	0	-	0	-	0	-
CCNC(=O)C[C@@H]1CC[C@@H]2[C@@H](COc3ccc(NC(=O)NC(C)C)cc3C(=O)N2C)O1	0	-	0	-	0	-
Cc1cc2nnc(SCC(=O)NCc3ccco3)n2c2ccccc12	0	0	51.3	0	0	0
COc1cccc(-c2nnc3n2N=C(c2cc(OC)ccc2OC)CS3)c1	-	0	-	0	0	0
C=CC(=O)Nc1cccc(N(C)c2ccnc(Nc3ccc(N4CCN(C)CC4)cc3)n2)c1	-	0	-	0	-	44

From PubChem BioAssay
